{
  "source": "the supplement of paper PMC10338343",
  "note": "± gives the standard deviation.",
  "data": [
    {"test_system": "EfPiwi piRISC loaded with L1MC piRNA (26 nt)", "assay": "pre-steady-state target cleavage rate (min^-1); auxiliary factor: 500 nM Ephydatia muelleri Gtsf1; guide: L1MC piRNA 5'p-UAACUAAAUACUAUGCAAGCUGUAGG; MIWI and MILI are mouse PIWI proteins and EfPiwi is from a freshwater sponge; tags in brackets are library labels; higher = faster piRNA-guided slicing of the target", "outline": "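Cleave-'n-Seq used a transcribed, DNA-blocked target RNA library at 0.1 nM and active affinity-purified piRISC with one synthetic guide at 1 nM, with or without 500 nM GTSF1 partner protein, in HEPES–potassium acetate buffer at 33 °C for 0–8 or 0–960 min. Uncleaved targets were sequenced and normalised to depth and to weakly complementary targets, and three trials were pooled with k3 capped at 0.0001 min^-1. The pre-steady-state cleavage rate was estimated by a burst-and-steady-state fit.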", "values": [
      {"sequence": "UCCUGGAUCAGGUUGCAUAGUAUUUUGUUA", "pre-steady-state target cleavage rate": "0.00406 ± 0.0022"},
      {"sequence": "UCCUCCUACAGCUUGCAUAGUAUCUAGUUA", "pre-steady-state target cleavage rate": "0.00718 ± 0.0032"},
      {"sequence": "UCCUCCUACAGCUUGCAUAGUAUUUAGCUA", "pre-steady-state target cleavage rate": "0.00335 ± 0.0016"},
      {"sequence": "UCCUGGAUGUCGAACCAUACUAAUUAGUUA", "pre-steady-state target cleavage rate": "< 0.0001"},
      {"sequence": "UCCUGGAACUAGCUUGCAUAGUAUUUAGUUA", "pre-steady-state target cleavage rate": "0.0126 ± 0.0045"},
      {"sequence": "UCCUGGAUGUCGAACGUAAUUAUUUAGUUA", "pre-steady-state target cleavage rate": "< 0.0001"},
      {"sequence": "UCCUGCUACAGCUGCAUAGUAUUUAGUUA", "pre-steady-state target cleavage rate": "0.0102 ± 0.0026"},
      {"sequence": "UCCUGGAUGAGCUUGCAUACUAUUUAGAAA", "pre-steady-state target cleavage rate": "0.00478 ± 0.0029"},
      {"sequence": "UCCUGGAUGUCGGUGCAUAGUAUUUAGUUA", "pre-steady-state target cleavage rate": "0.00511 ± 0.0033"},
      {"sequence": "UCCUGGAUGUCGAACGUUAGUAUUUAGUCA", "pre-steady-state target cleavage rate": "< 0.0001"},
      {"sequence": "UCCUGGAUCAGCUUGCUUACUAUUUAGUUA", "pre-steady-state target cleavage rate": "0.0032 ± 0.0024"},
      {"sequence": "UCCUGGAUGUCGAACGUAUCUAUGUAGUUA", "pre-steady-state target cleavage rate": "< 0.0001"},
      {"sequence": "UCCUGGAUGUCGAAGGAUAGUUUUUAGUUA", "pre-steady-state target cleavage rate": "< 0.0001"},
      {"sequence": "UCCUGGAUGUCGAACCAUAGUAUUUGUUA", "pre-steady-state target cleavage rate": "< 0.0001"},
      {"sequence": "UCCUGGUACAGGAUGCAUAGUAUUUAGAAA", "pre-steady-state target cleavage rate": "0.00448 ± 0.004"},
      {"sequence": "UCCUGGAUGUCGAACCAUUGAAUUUAGUUA", "pre-steady-state target cleavage rate": "< 0.0001"},
      {"sequence": "UCCUCCUACAGCUUGCAUAGUAGUUAGUUA", "pre-steady-state target cleavage rate": "0.00786 ± 0.0026"},
      {"sequence": "UCCUGGAUGUCGAACCAUAGUAUUUCGUUA", "pre-steady-state target cleavage rate": "< 0.0001"},
      {"sequence": "UCCUGGUACAGCUUGCAUAGUAUUUAGUCUA", "pre-steady-state target cleavage rate": "0.00521 ± 0.0031"},
      {"sequence": "UCCUGGAUCAGCAUGCAUAGUAAUUAGUUA", "pre-steady-state target cleavage rate": "0.00437 ± 0.0016"},
      {"sequence": "UCCUGGAACAGCUUGGAUAGUAUUUACAAA", "pre-steady-state target cleavage rate": "0.00254 ± 0.0019"},
      {"sequence": "UCCUGGAUCAGCUUGCAUAGUAUUUAGUUA [g2:g22:cont:t1A]", "pre-steady-state target cleavage rate": "0.0886 ± 0.017"},
      {"sequence": "UCCUGGUAGAGCUUGCAUAGUAUUUAGUAA", "pre-steady-state target cleavage rate": "0.00742 ± 0.0038"},
      {"sequence": "UCCUGCUACAGCUUCCAUAGUAUUUACAAA", "pre-steady-state target cleavage rate": "0.00279 ± 0.0021"},
      {"sequence": "UCCUGGAUGUCGAACGUAUCUAUUUAGAAA [g4:g10:cont:t1A]", "pre-steady-state target cleavage rate": "< 0.0001"},
      {"sequence": "UCCUGGUACAGCUUGCAAAGUAAUUAGUUA", "pre-steady-state target cleavage rate": "0.00305 ± 0.0021"},
      {"sequence": "UCCUGGAUGUCGAUGCAUACUAUUAAGUUA", "pre-steady-state target cleavage rate": "< 0.0001"},
      {"sequence": "UCCUGCUACUGCUUGCAUUGUAUUUAGUUA", "pre-steady-state target cleavage rate": "0.00835 ± 0.0023"},
      {"sequence": "UCCUGGAUGAGCCUUGCAUAGUAUUUAGUUA", "pre-steady-state target cleavage rate": "0.00885 ± 0.0032"},
      {"sequence": "UCCUGGAUGUCGAACGAUAGUAUUUAGUUA", "pre-steady-state target cleavage rate": "< 0.0001"},
      {"sequence": "UCCUGGAUCAGGUUGCAUACUAUUUAGUUA", "pre-steady-state target cleavage rate": "0.00262 ± 0.0019"},
      {"sequence": "UCCUGGAUGUGCCUGCAUAGUAUUUAGUUA", "pre-steady-state target cleavage rate": "0.00933 ± 0.0036"},
      {"sequence": "UCCUGGAUCUCCUUGCAUAGUAUUUAGUAA", "pre-steady-state target cleavage rate": "0.00383 ± 0.0026"},
      {"sequence": "UCCUGGAUGUCGAACCAUAGUAUCUUAGUUA", "pre-steady-state target cleavage rate": "< 0.0001"},
      {"sequence": "UCCUGGAUGAGCUUGCAUUGUAAUUAGUUA", "pre-steady-state target cleavage rate": "0.00306 ± 0.0025"},
      {"sequence": "UCCUGGUACAGCUAUGCAUAGUAUUUAGUUA", "pre-steady-state target cleavage rate": "0.0292 ± 0.0094"},
      {"sequence": "UCCUGCUACAGCUUGCAUAGUAUUAAGAAA", "pre-steady-state target cleavage rate": "0.00481 ± 0.0021"},
      {"sequence": "UCCUGGAUGUCGAACGAUAGUAUUUAGGUA", "pre-steady-state target cleavage rate": "< 0.0001"},
      {"sequence": "UCCUGGAUGUCGAACGUAAGGAUUUAGUUA", "pre-steady-state target cleavage rate": "< 0.0001"},
      {"sequence": "UCCUGCUACAGCUAGCAUAGAAUUUAGUUA", "pre-steady-state target cleavage rate": "0.00327 ± 0.0022"}
    ]}
  ]
}
